biological target: SLC13A5; assay: pooled miR-30 sensor sort-seq; sequence = guide strand; details: shRNA
Further: reference of the scale not given here.

Sequence | sensor-assay potency score (higher = more potent)
TATGACTCCTGTTTTCACCATG | -1.13
TTTAATGAGAGCAAGAGCTGGA | 0.762
TTGCTGTCAGGAAACAACTCGT | -0.663
TTTAAAATTGAATCTCATGTAA | -0.532

biological target: SLC16A5; assay: as above; details: shRNA

Sequence | sensor-assay potency score (higher = more potent)
TTGCTGGCCTGGAACTCCCATT | -1.48
TAGAAAACATAGCTAAAGTTGT | -0.585
TAGCTAAAGTTGTTGGTGGCGT | -0.44
ATGTACACGCAGTAGCCTGTGT | -0.541
TTCAGTGAAGAAGATGCCGATA | -0.558
TAACAAAGTAACCTCCTACTTT | 0.00812
TTGAGCAGGAGTGCCAGGCTGA | -0.145
TTGCTTGGCCTGCAGTACCGCC | -1.47
TTGCAGTTCAGTGAAGAAGATG | -1.64
TTGGCCTGCAGTACCGCCTTTG | -1.15
TTGCTTCCCAGGACCGTCTTTG | -0.623
TTCTGCAGGGCGTAGAAGCTGC | -0.98

biological target: SLC17A2; assay: as above; details: shRNA

Sequence | sensor-assay potency score (higher = more potent)
TTTTTTGCTCCAAATATCCCTG | -0.408
TTATGGGGACAGCTCGTCCAGG | -1.25
TATGTTAGGATGATGGTGCATA | -0.486
TAAACTGACCTGTCCATGCCAT | -0.0582
TCATAAATCACTGTGAACCATA | -0.911
ATGAACAGAAATCTGGACCTTT | 0.387
AAATTGTACAGCTTGCAGCAGC | -0.887
ATTAGATAGACCTTGCTGCTGA | 0.973
TTTCGCACAGTGATCAATCTGA | 0.624
TCTGATGTTAACATGGAGCAGA | -0.539

biological target: SLC17A8; assay: as above; details: shRNA

Sequence | sensor-assay potency score (higher = more potent)
TTTTCCATCAACATATACGGTG | -0.405
TTTCCATCAACATATACGGTGC | -0.418
TTTCATTGTAGTATTTCTCTGT | 0.732
TATATTATTGTGATTTCCCTGA | 0.059
TTTACTTAGACTAACCACGTTG | -0.016
TAAGACATCTTCTTTTTGGGAC | 0.433
TTACTTAGACTAACCACGTTGG | -0.0532
TACAACGATTGTCATAACCATG | -1.63
TAAATCTATAATTTTTTCCGTA | -0.398
ATGAGGAACACATTCTGCCATT | -1.42
TACGGTGCTATTGTTGACCATT | -0.977
TATGAGGAACACATTCTGCCAT | 0.122
